Inconclusive results are not listed. Calls of active or inactive are those of the source. The calls were made as follows: active = hit-call score of the fitted dose curve at least 0.9, where 1 is the maximum; inconclusive = response in the unintended direction; inactive = score below 0.9.
Columns and labels:
[1] = target: Cellular tumor antigen p53 (Homo sapiens) (UniProt P04637); assay: TOX21_p53_BLA_p2_ratio: Tox21 HCT-116 p53 Agonism Beta-lactamase Assay, Ratio, Phase 2 (AID 2283592)
In short: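 In this cell-based reporter format, HCT116 cells were dosed with chemicals delivered from DMSO by 217-fold dilution and incubated 16 h at 37C. Emission at 460 and 530 nm after 2 h CCF4-AM loading provided the ratio, fitted upward versus DMSO.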

[2] = TOX21_p53_BLA_p4_viability: Viability Assessment in the Tox21 HCT-116 p53 Agonism Beta-lactamase Assay, Phase 4 (AID 2283597);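 also: hits lower the luminescence signal meaning cytotoxicity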
In short: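 We seeded HCT116 p53 reporter cells at 4000/well and waited 5 h. We then added compounds in DMSO at a 217-fold dilution and incubated for 16 h. Viability was read as CellTiter-Glo luminescence after 30 min at RT.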

[3] = target: Cellular tumor antigen p53 (Homo sapiens) (UniProt P04637); assay: TOX21_p53_BLA_p5_ratio: Tox21 HCT-116 p53 Agonism Beta-lactamase Assay, Ratio, Phase 5 (AID 2283599)
In short: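 HCT-116 cells carrying a p53-inducible beta-lactamase reporter were seeded at 4000 cells/well and dosed after 5 h with compound in DMSO (217-fold dilution). After 16 h at 37C, CCF4-AM substrate was added for 2 h, and the 460/530 nm emission ratio was scored as gain-of-signal versus DMSO.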

[4] = TOX21_p53_BLA_p5_viability: Viability Assessment in the Tox21 HCT-116 p53 Agonism Beta-lactamase Assay, Phase 5 (AID 2283600)
In short: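 Compounds, pinned from DMSO at 217-fold dilution, were left on the cells for 16 h. The viability endpoint was ATP content measured by CellTiter-Glo luminescence, where falling signal reflects cytotoxicity.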

[5] = target: Cellular tumor antigen p53 (Homo sapiens) (UniProt P04637); assay: TOX21_p53_BLA_p4_ratio: Tox21 HCT-116 p53 Agonism Beta-lactamase Assay, Ratio, Phase 4 (AID 2283601)
In short: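 HCT116 cells carrying an inducible beta-lactamase reporter were plated at 4000 cells/well, rested 5 h, then exposed to compounds in DMSO (217-fold dilution) for 16 h at 37C. CCF4-AM substrate was loaded 2 h at room temperature; 460/530 nm emission ratio scored gain-of-signal versus DMSO.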

[6] = target: Cellular tumor antigen p53 (Homo sapiens) (UniProt P04637); assay: TOX21_p53_BLA_p3_ratio: Tox21 HCT-116 p53 Agonism Beta-lactamase Assay, Ratio, Phase 3 (AID 2283596)
In short: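 HCT116 p53-bla cells (4000/well) given compound in DMSO (217-fold dilution) after 5 h, incubated 16 h at 37C. CCF4-AM substrate 2 h at room temperature; 460/530 nm emission ratio, gain fitted against DMSO.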

THRA (gene 7067) = THRA (gene 7067) (UniProt P10827); assay: TOX21_TRA_COA_Antagonist_Followup_ratio: Tox21 Thyroid Hormone Receptor alpha Antagonism through Coactivator Recruitment Follow-Up Assay, Ratio (AID 2283953)
In short: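 520:495 nm emission ratio (excitation 340 nm) reports fluorescein-SRC-2 peptide recruitment to GST-TRα LBD by TR-FRET with Tb anti-GST antibody. Values were normalized to DMSO (0%) and T3 control wells (100%); loss of signal indicated antagonism.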

THRB (gene 7068) [7] = target: THRB (gene 7068) (UniProt P10828); assay: TOX21_TRB_BLA_Antagonist_Followup_ratio: Tox21 Thyroid Hormone Receptor beta Antagonism Beta-lactamase (BLA) Follow-Up Assay, Ratio (AID 2283958)
In short: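 HEK293T TRb-bla (GAL4 DBD + hTRβ LBD), 2% cs-FBS phenol red-free DMEM, 5 h attach; cpds 11-pt triplicate, 18 h 37C; CCF4-AM 2 h RT; 460/530 ratio vs DMSO; CellTiter-Glo viability same wells.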

[8] = TOX21_TRB_BLA_Antagonist_Followup_viability: Viability Assessment in the Tox21 Thyroid Hormone Receptor beta Antagonism Beta-lactamase (BLA) Follow-Up Assay (AID 2283961)
In short: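 Viability read as CellTiter-Glo ATP luminescence (loss of signal = cytotoxicity) in the same plates as the TRβ-bla readout. TRβ-LBD/GAL4 UAS-bla HEK293T cells were exposed to compounds, 11 concentrations in triplicate, for 18 h at 37C/5% CO2.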

THRB (gene 7068) [9] = target: THRB (gene 7068) (UniProt P10828); assay: TOX21_TRB_COA_Antagonist_Followup_ratio: Tox21 Thyroid Hormone Receptor beta Antagonism through Coactivator Recruitment Follow-Up Assay, Ratio (AID 2283967)
In short: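 Cell-free TR-FRET coactivator recruitment with GST-tagged TRβ LBD (5.0 nM) and fluorescein-labeled SRC-2 peptide (200 nM) detected by terbium anti-GST antibody (2 nM). The 520:495 nm emission ratio was normalized to DMSO (0%) and T3 (100%).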

[10] = target: Retinoic acid receptor RXR-alpha (Homo sapiens) (UniProt P19793); assay: TOX21_TR_RXR_BLA_Antagonist_Followup_ratio: Tox21 Thyroid Hormone Receptor beta Retinoid X Receptor alpha (RXRa) Antagonism Beta-lactamase (BLA) Follow-Up Assay, Ratio (AID 2283972)
In short: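 Beta-lactamase reporter readout as cleaved/uncleaved substrate ratio (460:530 nm) after 2 h substrate loading at room temperature. GAL4-RXRa bla HEK293T cells were exposed 16 h at 37C to 11-point compound series; loss of signal scored against DMSO baseline.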

[11] = TOX21_p53_BLA_p3_viability: Viability Assessment in the Tox21 HCT-116 p53 Agonism Beta-lactamase Assay, Phase 3 (AID 2283593);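 also: cells exposed to compound for 16 h before reading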
In short: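 HCT-116 cells (4000/well) rested 5 h at 37C, then got DMSO compounds by pin tool (217-fold dilution) for 16 h at 37C, 5% CO2. After the bla read, CellTiter-Glo was added and luminescence read at 30 min, room temperature.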

[12] = ACEA_ER_AUC_viability: ACEA Biosciences xCELLigence Real-Time Cell Analysis on Estrogen Receptor Agonism for Viability (AID 2283782);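 also: continuous compound exposure with impedance area under curve over 80 h; hit means loss of impedance signal meaning reduced cell growth or viability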
In short: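 T-47D human breast cells in phenol red-free RPMI1640 with 10% charcoal-stripped FBS were dosed with an 8-point 1:4 dilution series from 100 uM top final concentration, in duplicate. Impedance-based growth was followed for 80 h; AUC analysed versus DMSO.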

Chain of Cellular tumor antigen p53 (Homo sapiens) (P04637 whole entry, looked up): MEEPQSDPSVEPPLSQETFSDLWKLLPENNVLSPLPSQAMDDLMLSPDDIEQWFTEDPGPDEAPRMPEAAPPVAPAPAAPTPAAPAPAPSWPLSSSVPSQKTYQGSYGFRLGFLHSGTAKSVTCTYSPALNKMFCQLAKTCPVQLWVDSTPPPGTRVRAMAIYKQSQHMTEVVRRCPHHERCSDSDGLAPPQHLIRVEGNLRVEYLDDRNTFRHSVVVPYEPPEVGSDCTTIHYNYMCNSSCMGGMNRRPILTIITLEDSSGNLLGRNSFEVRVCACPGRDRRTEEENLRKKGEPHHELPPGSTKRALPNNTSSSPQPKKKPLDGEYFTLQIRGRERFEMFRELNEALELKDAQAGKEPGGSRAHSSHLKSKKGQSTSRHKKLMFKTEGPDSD
Chain of THRB (gene 7068) (P10828 whole entry, looked up, the tested form may be a part): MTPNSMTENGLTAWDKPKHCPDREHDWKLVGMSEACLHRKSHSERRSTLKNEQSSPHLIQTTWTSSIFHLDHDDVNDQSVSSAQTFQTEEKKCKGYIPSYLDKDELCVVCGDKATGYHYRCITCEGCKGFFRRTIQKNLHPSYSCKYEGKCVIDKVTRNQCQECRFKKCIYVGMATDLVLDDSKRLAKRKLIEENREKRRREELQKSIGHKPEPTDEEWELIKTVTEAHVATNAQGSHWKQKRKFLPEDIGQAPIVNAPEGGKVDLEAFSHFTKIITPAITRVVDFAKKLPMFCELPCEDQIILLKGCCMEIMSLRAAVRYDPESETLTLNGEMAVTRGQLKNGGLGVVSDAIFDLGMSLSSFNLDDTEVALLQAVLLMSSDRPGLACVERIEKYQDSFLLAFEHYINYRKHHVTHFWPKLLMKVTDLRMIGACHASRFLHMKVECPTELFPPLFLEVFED
Chain of Retinoic acid receptor RXR-alpha (Homo sapiens) (P19793 whole entry, looked up, the tested form may be a part): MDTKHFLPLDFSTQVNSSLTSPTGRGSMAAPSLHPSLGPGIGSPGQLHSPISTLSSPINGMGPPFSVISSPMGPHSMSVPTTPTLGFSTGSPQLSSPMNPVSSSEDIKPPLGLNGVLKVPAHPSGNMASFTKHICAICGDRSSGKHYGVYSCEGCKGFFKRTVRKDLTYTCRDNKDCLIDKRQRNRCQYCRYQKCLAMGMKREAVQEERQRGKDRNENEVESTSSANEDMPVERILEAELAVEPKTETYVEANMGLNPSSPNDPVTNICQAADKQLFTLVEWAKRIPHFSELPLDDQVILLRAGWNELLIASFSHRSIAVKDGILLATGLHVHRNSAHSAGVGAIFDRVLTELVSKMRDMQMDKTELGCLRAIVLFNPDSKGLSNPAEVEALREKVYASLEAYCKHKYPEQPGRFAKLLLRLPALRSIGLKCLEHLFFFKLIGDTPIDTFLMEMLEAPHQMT
Chain of THRA (gene 7067) (P10827 whole entry, looked up, the tested form may be a part): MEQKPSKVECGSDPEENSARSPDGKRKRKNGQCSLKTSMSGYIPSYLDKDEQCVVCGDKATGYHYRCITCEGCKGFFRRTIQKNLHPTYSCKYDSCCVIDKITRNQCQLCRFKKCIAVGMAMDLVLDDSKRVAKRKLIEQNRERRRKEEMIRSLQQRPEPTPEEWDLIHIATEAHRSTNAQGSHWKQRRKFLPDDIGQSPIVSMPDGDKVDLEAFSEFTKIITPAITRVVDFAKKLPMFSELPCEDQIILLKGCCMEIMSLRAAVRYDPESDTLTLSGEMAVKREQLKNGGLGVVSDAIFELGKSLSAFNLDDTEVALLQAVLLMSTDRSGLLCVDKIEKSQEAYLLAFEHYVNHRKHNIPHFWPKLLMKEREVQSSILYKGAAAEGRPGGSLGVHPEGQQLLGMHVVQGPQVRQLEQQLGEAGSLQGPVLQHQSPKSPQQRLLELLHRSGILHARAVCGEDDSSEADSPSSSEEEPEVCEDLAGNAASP

## CCCCCN(C)CCC(O)(P(=O)(O)O)P(=O)(O)O
[1]
  outcome: inactive
[2]
  outcome: inactive
[3]
  outcome: inactive
[4]
  outcome: inactive
[5]
  outcome: inactive

## COc1cc([C@@H]2c3cc4c(cc3[C@@H](O)[C@H]3COC(=O)[C@H]23)OCO4)cc(OC)c1O
[1]
  AC50: 35.5 µM (active)
[6]
  outcome: inactive
[3]
  outcome: inactive
[5]
  outcome: inactive
THRA (gene 7067)
  outcome: inactive
THRB (gene 7068) [7]
  AC50: 0.653 µM (active)
[8]
  outcome: inactive
THRB (gene 7068) [9]
  outcome: inactive
[10]
  outcome: inactive

## C=C(Cl)CSC(=S)N(CC)CC
[11]
  outcome: inactive
[6]
  outcome: inactive
[3]
  outcome: inactive
[5]
  outcome: inactive

## O=[N+]([O-])c1cccc2cccnc12
[11]
  outcome: inactive
[6]
  outcome: inactive
[3]
  outcome: inactive
[4]
  outcome: inactive
[5]
  outcome: inactive

## FC(Cl)(Cl)Cl
[1]
  outcome: inactive
[4]
  outcome: inactive

## C=CCBr
[11]
  outcome: inactive
[6]
  outcome: inactive
[3]
  outcome: inactive

## CC(=O)O[C@H]1CC[C@H]2[C@@H]3CCC4=CC(=O)CCC4=C3C=C[C@]12C
[11]
  outcome: inactive
[6]
  outcome: inactive
[2]
  outcome: inactive
[3]
  outcome: inactive
[5]
  outcome: inactive

## CN1C(=O)CC(=O)N(c2ccccc2)c2cc(Cl)ccc21
[1]
  outcome: inactive
[3]
  outcome: inactive
[4]
  outcome: inactive
[5]
  outcome: inactive

## C=CCN1CC[C@]23CCCC[C@H]2[C@H]1Cc1ccc(O)cc13
[11]
  outcome: inactive
[6]
  outcome: inactive
[2]
  outcome: inactive
[4]
  outcome: inactive
[5]
  outcome: inactive

## COC(=O)C1(O)c2ccccc2-c2ccccc21
[1]
  outcome: inactive
[3]
  outcome: inactive
[4]
  outcome: inactive
[12]
  outcome: inactive

## Nc1ccccc1-c1ccccc1
[11]
  outcome: inactive
[6]
  outcome: inactive
[2]
  outcome: inactive
[3]
  outcome: inactive
[5]
  outcome: inactive

## CN(C)CCc1ccc(O)cc1
[1]
  outcome: inactive
[3]
  outcome: inactive
[5]
  outcome: inactive

## CNC(C)Cc1ccccc1OC (stereo not drawn)
[11]
  outcome: inactive
[6]
  outcome: inactive
[2]
  outcome: inactive
[4]
  outcome: inactive

Source: PubChem BioAssay (EPA / NIEHS)
